Test results taken from PubChem BioAssay (Tox21).
Inconclusive results are not listed. Calls of active or inactive are those of the source. Unless noted, calls follow the shape of the dose curve; as a rule, active = well fitted curve in the direction sought with a large enough effect in the repeat runs; inconclusive = weak or mixed curves; inactive = no such curve, though single readings can be large; an effect the other way counts as inactive or inconclusive.

Key:
[1] = qHTS assay to identify small molecule agonists of the hypoxia (HIF-1) signaling pathway - cell viability counter screen (AID 1224844; calls by dose curve; also: nearly all actives have a fitted effect of over 50% in size)
In short: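 Multiplexed with the HRE beta-lactamase assay, this viability read used CellTiter-Glo luminescence (30 min, RT) on HRE-bla ME-180 cells treated 17 hrs with compounds in 0.5% dialyzed FBS medium.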

[2] = qHTS assay to identify small molecule agonists of H2AX (AID 1224845; active = well fitted activation curve with a large enough effect in the signal ratio in the repeat runs, not every such curve was filed as active; the % refers to the signal ratio)
In short: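 Wild-type CHO-K1 cells plated overnight, then exposed 3 hr at 37C to compounds at 15 concentrations (0.76% DMSO). Lysed, then HTRF anti-pH2AX(S139)-cryptate/anti-H2AX-d2 detection after 24 hr at room temperature; emissions 665 and 620 nm.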

[3] = qHTS assay to identify small molecule agonists of the hypoxia (HIF-1) signaling pathway (AID 1224846; active = well fitted activation curve with a large enough effect in the signal ratio in the repeat runs, not every such curve was filed as active; the % refers to the signal ratio)
In short: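 Hypoxia-pathway activation was scored as increased beta-lactamase from an HRE-controlled reporter in ME-180 cells; plated at 2,000 cells per well with 0.5% dialyzed FBS, they were exposed 17 hrs to compounds and then given CCF4-AM.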

[4] = qHTS assay to identify small molecule agonists of H2AX - cell viability counter screen (AID 1224847; calls by dose curve; also: top concentration of the series differs between compounds; nearly all actives have a fitted effect of over 30% in size)
In short: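 Read-out: CellTiter-Glo luminescence, 30 min RT. Cells: wild-type CHO-K1, 1000/well, 10% FBS, plated overnight at 37C. Treatment: 15 concentrations, 3 hr, 37C, 0.76% DMSO.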

[5] = qHTS assay to identify small molecule antagonists of the estrogen related receptor (ERR) signaling pathway from Tox21 library (AID 1224848); also: nearly all actives have a fitted effect of over 50% in size
In short: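 Screening used an ERR reporter line supplied by NTP, exposed for 18 h at 37 C to library compounds delivered in DMSO. Signal was luciferase luminescence developed with ONE-Glo at room temperature for 30 min.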

[6] = qHTS assay to identify small molecule agonists of the estrogen related receptor (ERR) signaling pathway from Tox21 library (AID 1224849; calls by dose curve; also: nearly all actives have a fitted effect of over 15% in size); conditions: ERR reporter cell line, ONE-Glo luciferase, 18 h; at 92.4 µM (top of the series) unless noted
In short: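 Six hours post-seeding at 37 C/5% CO2, ERR cells receive DMSO-solubilised compounds; after 18 h at 37 C, ONE-Glo reagent is applied and luminescence recorded.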

[7] = qHTS RealTime-Glo MT Cell Viability Assay in HepG2 cells - 24 hour (AID 1224867); also: nearly all actives have a fitted effect of over 50% in size
In short: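 Cell number in HepG2 cultures estimated from NanoLuc luminescence generated by metabolic reduction of a prosubstrate by living cells. The homogeneous, nonlytic format allowed repeated reads at 0, 8, 16, 24, 32 and 40 h of compound exposure.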

[8] = A CellTox Green Cytotoxicity Assay to monitor cytotoxicity in HEK293 cells - 0 hour (AID 1224869); also: nearly all actives have a fitted effect of over 50% in size
In short: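 Seeding of HEK293 cells together with cytotoxicity dye preceded a 5 h incubation at 37 C/5% CO2. Test compounds in DMSO were then added and fluorescence monitored across 40 h.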

[9] = qHTS RealTime-Glo MT Cell Viability Assay in HepG2 cells - 40 hour (AID 1224870); also: nearly all actives have a fitted effect of over 50% in size
In short: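 HepG2 cells mixed with RealTime-Glo MT reagents (NanoLuc plus cell-permeant prosubstrate) were seeded at 600 cells/well, incubated 5 h at 37 C/5% CO2, then pinned with compounds in DMSO; nonlytic luminescence tracked viability during 40 h treatment.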

[10] = qHTS RealTime-Glo MT Cell Viability Assay in HEK293 cells - 32 hour (AID 1224868); also: nearly all actives have a fitted effect of over 50% in size; also: potency is read from the fitted curve at half-maximal effect
In short: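 Homogeneous bioluminescent viability format in HEK293 cells (600 cells/well). Following 5 h at 37 C/5% CO2, 23 nL compound was pintooled; the signal was measured repeatedly during 40 h incubation.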
% is scaled to controls: 0 for no effect and ±100 for the full control effect.

Cc1ccc2cc(C)ccc2c1
inactive: Potency [1] | outcome [2] | outcome [3] | Potency [4] | Potency [5] | activity change, positive = activation [6] 0.0091% | Potency [7] | outcome [8] | Potency [9]

N#CN=C1SCCN1Cc1ccc(Cl)nc1
inactive: Potency [1] | outcome [2] | outcome [3] | Potency [4] | Potency [5] | activity change, positive = activation [6] 7.53% | Potency [7] | Potency [10] | outcome [8] | Potency [9]

CN=CNc1ccc(C)cc1C
inactive: Potency [1] | outcome [2] | outcome [3] | Potency [4] | Potency [5] | activity change, positive = activation [6] 1.36% | Potency [7] | Potency [10] | outcome [8]

CCCC[N+](=O)[O-]
inactive: Potency [1] | outcome [2] | outcome [3] | Potency [4] | Potency [5] | activity change, positive = activation [6] -0.684% | Potency [7] | Potency [10] | outcome [8]

CC(Cl)(Cl)Cl
inactive: Potency [1] | outcome [2] | outcome [3] | Potency [4] | Potency [5] | Potency [7] | Potency [10] | outcome [8] | Potency [9]

CN(C)CCN(C)C
inactive: Potency [1] | outcome [2] | outcome [3] | Potency [4] | Potency [5] | activity change, positive = activation [6] 9.25% | Potency [7] | outcome [8]

CC(Cc1ccccc1)NCCn1cnc2c1c(=O)n(C)c(=O)n2C (configuration not stated)
inactive: Potency [1] | outcome [2] | outcome [3] | Potency [4] | Potency [5] | activity change, positive = activation [6] -15.8% | Potency [7] | outcome [8] | Potency [9]
active: Potency [10] 21.6 µM

Cc1ccc(Cl)c(O)c1
inactive: Potency [1] | outcome [2] | outcome [3] | Potency [4] | Potency [5] | activity change, positive = activation [6] 6.81% [at 42.5 µM] | Potency [7] | Potency [10] | Potency [9]

C#CCOC(=O)/C=C(C)/C=C/CC(C)CCCC(C)C (configuration not stated)
inactive: Potency [1] | outcome [2] | outcome [3] | Potency [4] | Potency [5] | Potency [7] | Potency [10]

O=C(Cl)/C=C/C(=O)Cl
inactive: Potency [1] | outcome [2] | outcome [3] | Potency [4] | Potency [5] | activity change, positive = activation [6] -12% | Potency [7] | Potency [9]

BrCCc1ccccc1
inactive: Potency [1] | outcome [2] | outcome [3] | Potency [4] | Potency [5] | activity change, positive = activation [6] 0.561% | Potency [7] | Potency [10] | outcome [8] | Potency [9]

NC(=O)CS(=O)C(c1ccccc1)c1ccccc1 (configuration not stated)
inactive: Potency [1] | outcome [2] | outcome [3] | Potency [4] | Potency [5] | activity change, positive = activation [6] 9.38% [at 42.5 µM] | Potency [7] | outcome [8] | Potency [9]

CNC(=O)Oc1ccccc1C(C)C
inactive: Potency [1] | outcome [2] | outcome [3] | Potency [4] | Potency [5] | activity change, positive = activation [6] 1.9% | Potency [7] | Potency [10] | outcome [8] | Potency [9]
